Screening data as filed in PubChem.
The sample as a whole holds a higher share of hits than the screen did.
GBA mod: alters purified human glucocerebrosidase activity | P04062 | purified enzyme, resorufin glucoside fluorescence (screen aimed at inhibitors), 20 min | Potency, µM | 1.1% of 48,000 active; in the data active = potency below about 15 µM; inconclusive = mostly about 16 µM to 33 µM;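 also: the screen sought inhibitors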
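Wild-type enzyme at 0.2 nM final in 50mM citric acid/KH2PO4, 10mM sodium taurocholate, 0.01% tween-20, pH 5.9, with resorufin beta-D-glucopyranoside at 30 uM final. Compounds titrated, 20 min at RT, red fluorescence read; AC50 from titration.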
Caspase-1 inhib: blocks human caspase-1 allosterically or competitively; AID 900; Caspase-1 enzyme, Ac-WEHD-AFC fluorogenic rate; P29466; Potency, µM (doses to about 57.5 µM), hits mostly inhibitors; 0.03% of 75,000 active; active = well fitted inhibition curve with a large enough effect; inconclusive = small, poorly fitted or top-dose-only effect
Casp7 inh: allosteric or competitive inhibitors of human caspase-7 | recombinant caspase-7, Ac-DEVD-AFC fluorescence rate | Potency, µM (top dose mostly 57.5 µM), actives largely listed as inhibitors | 0.02% of 75,000 active; active = well fitted inhibition curve with a large enough effect in the main read-out, with a control signal flat, not every such curve was filed as active; inconclusive = small, poorly fitted or top-dose-only effect, or a change in a side signal
Hits are given with their value; – = inactive; ? = inconclusive; · = no result shown; [ ] = dose if it differs, or a comment.

SMILES	GBA mod	Caspase-1 inhib	Casp7 inh
Nc1ccc(N)c(Cl)c1	·	?	–
COC(=O)[C@@]1(Cc2ccccc2)[C@H]2c3cc(C(=O)N(C)C)n(CCO)c3C[C@H]2CN1C(=O)c1ccccc1	·	–	–
COc1ccc(NC(=O)c2ccc(NS(=O)(=O)c3c(C)noc3C)cc2)cc1OC	0.295	–	–
COc1nc(-c2ccc(C)cc2)ccc1-c1noc(-c2ccco2)n1	·	?	–
CCC(C(=O)NCc1ccco1)N(C(=O)CNS(=O)(=O)c1ccc(C)cc1)c1ccccc1OC (stereo unspecified)	–	–	–
COc1nc(-c2ccc(C)cc2)ccc1-c1noc(-c2cccnc2)n1	12.2	–	–
Cc1noc(C)c1S(=O)(=O)Nc1ccc(C(=O)NC2CCCCC2)cc1	4.09	–	–
COc1ccc(O[C@H]2C=C[C@@H](c3ccccc3)O[C@H]2COC(=O)CC/C(C)=N\OC[C@@H](C)[C@H](OCc2ccccc2)C(C)C)cc1	·	–[11.5 µM]	–[11.5 µM]
N#C/C(=C\c1ccc(O)c(O)c1)C(=O)OCCc1cccs1	·	–	–
CCCC(C(=O)NCc1ccco1)N(C(=O)CNS(=O)(=O)c1ccccc1)c1ccccc1OC (stereo unspecified)	15.2	–	–
COc1ccc(-c2ccc(-c3noc(-c4cccc(OC)c4)n3)c(OC)n2)cc1	5.99	–	–
COc1ccccc1NC(=O)c1ccc(NS(=O)(=O)c2c(C)noc2C)cc1	–	–	–
Cc1ccc(C)c(N2CCN(C(=O)c3ccc(NS(=O)(=O)c4c(C)noc4C)cc3)CC2)c1	?	–	–
Cc1ccc(C(=O)Cn2c(NCCO)nc3ccccc32)cc1	14.2	–	–
COc1nc(-c2ccccc2)ccc1-c1noc(-c2ccccc2F)n1	3.75	–	–
Cc1noc(C)c1S(=O)(=O)Nc1ccc(C(=O)NCCc2ccccc2)cc1	1.62	–	–
COc1ccccc1-c1nc(C#N)c(N2CCN(c3ccccc3)CC2)o1	10.1	–	–
CC1=C[N+](=O)c2ccccc2[N+]1=O	·	–[11.5 µM]	–[11.5 µM]
CCn1cnc2cc(NCc3cccc(OC)c3O)ccc21	13.9	–	–
COc1ccccc1CNC(=O)c1ccc(NS(=O)(=O)c2c(C)noc2C)cc1	?	–	–
Cc1ccccc1-c1ccc2ncnc(NCCN3CCOCC3)c2c1	·	–	–
O=C(O)CC[C@@]1(c2ccccc2)NC(=O)NC1=O	·	–[11.5 µM]	–[11.5 µM]
COc1ccccc1CNc1cc(-c2ccccc2OC)ncn1	·	–	–
O=C(CSc1nnc(CNc2ccccc2)o1)N1CCc2ccccc21	–	–	–
CCN1CCN(c2ccc(NC(=O)COc3ccccc3Cl)cc2)CC1	15.2	–	–
SMILES	GBA mod	Caspase-1 inhib	Casp7 inh
COc1ccc2cc(C(=O)NCc3ccco3)c(=Nc3ccc(C(=O)O)cc3)oc2c1	–	–	–
COc1ccc(C2=Nn3c(nnc3-c3ccc(OC)cc3)SC2)cc1	?	–	–
O=C(CCn1cnc2ccccc2c1=O)Nc1ccc2c(c1)OCCO2	·	–	–
O=C(Cn1c(NCCO)nc2ccccc21)c1ccccc1	·	–	–
CCc1cc2c(nc1CC)CCN(CC/C(C)=N/OC[C@@H](O)[C@@H]1O[C@@H]3OC(C)(C)O[C@@H]3[C@H]1O)C2	·	–[11.5 µM]	–[11.5 µM]
S=C=Nc1cccc(NC(=S)NCCCCNC(=S)Nc2cccc(N=C=S)c2)c1	·	–	–
O=C(Cn1nnc(-c2ccccc2F)n1)Nc1ccc(C(=O)N2CCOCC2)cc1	–	–	–
Cc1ccc(-c2nnc3n2N=C(c2ccccc2)CS3)cc1	·	–	–
COc1ccccc1CN1CC[C@@]2(CCCN(C(C)=O)C2)C1	·	–	–
COc1ccc(CNC(=O)c2ccc(NS(=O)(=O)c3c(C)noc3C)cc2)cc1	?	–	–
O=c1[nH]c(=O)c2nc(Br)n(C3OC(CO)C(O)C3O)c2[nH]1 (stereo unspecified)	·	–	–
O=C1[C@H]2[C@H]3[C@H](O)[C@H](O)C/C(=N/OCc4ccccc4)[C@@H]3CC[C@@H]2C(=O)N1C[C@@H]1CCCO1	·	–[11.5 µM]	–[11.5 µM]
COc1ccc(-c2ccc(-c3noc(-c4ccccc4C)n3)c(OC)n2)cc1	11.1	–	–
Cc1nc2cnc(N3CCOCC3)nc2n(CCc2ccccc2)c1=O	·	–	–
Cc1ccc(NC(=O)c2ccc(NS(=O)(=O)c3c(C)noc3C)cc2)cc1C	10.9	–	–
COc1ccc(-c2ccc(-c3noc(-c4ccccc4OC)n3)c(OC)n2)cc1	11.6	·	?
Nc1c(S(=O)(=O)O)cc(Nc2ccc(Nc3nc(Cl)nc(Nc4ccc(S(=O)(=O)O)cc4)n3)c(S(=O)(=O)O)c2)c2c1C(=O)c1ccccc1C2=O	·	–	–
COc1ccc(C(=O)N2CCC3(CC2)CN(c2ccccn2)C3)cc1	·	–	–
COC(=O)c1ccc(Cl)c(NC(=O)CN2CCOCC2)c1	–	–	–
CC(=O)OC[C@@H]1O[C@H](C/C=N\O[C@@H](C)c2cn([C@H]3COC[C@H]3O)nn2)C=C[C@@H]1OC(C)=O	·	–[11.5 µM]	–[11.5 µM]
O=C1C(=O)N(Cc2ccc(Cl)c(Cl)c2)c2ccccc21	·	–	–
O=C(NCCO)c1ccc(Cl)cc1	·	–[11.5 µM]	–[11.5 µM]
CCc1ccc(C2=Nn3c(nnc3-c3cccs3)SC2)cc1	8.15	–	–
Nc1cnn([C@@H]2O[C@H](CO)[C@@H](O)[C@H]2O)c(=O)n1	·	–	–
CCN1CCN(c2ccc(NC(=O)Cc3ccccc3)cc2)CC1	–	–	–
SMILES	GBA mod	Caspase-1 inhib	Casp7 inh
O=C(CSc1nnc(Cc2csc(Nc3cccc(Cl)c3)n2)o1)N1CCc2ccccc21	14.5	–	–
COc1ccc(N2CCN(c3oc(-c4ccccc4OC)nc3C#N)CC2)cc1	–	–	–
COc1ccc(-c2ccc(-c3noc(C)n3)c(OC)n2)cc1	–	–	–
COC(=O)c1cc2c(cc1Cl)SC(=NCCCN1CCOCC1)NS2(=O)=O	8.27	–	–
CN1C2CC(OC(=O)C(CO)c3ccccc3)C[C@@H]1[C@H]1OC21 (stereo partly specified)	·	–	–
CC(=O)N1CCC2(CC1)CCN(c1ccc(-c3ccccc3)cc1)CC2	·	?	–
COc1cc(OC)cc(-c2nc(-c3ccccc3OC)no2)c1	?	–	–
CCCCn1cnc2cc(NCc3cccc(OC)c3O)ccc21	?	–	–
COc1nc(-c2ccccc2)ccc1-c1noc(-c2ccc(F)cc2)n1	–	–	–
c1ccc(C2=Nn3c(nnc3-c3cc(-c4ccccc4)n[nH]3)SC2)cc1	8.53	–	–
COc1ccc(N=c2oc3c(OC)cccc3cc2C(=O)NCc2ccco2)c(OC)c1	2.1	–	–
O=C1CCCC/C1=C\Nc1ccc(Cl)cn1	13.9	–	–
N#Cc1ccc(-c2nnnn2-c2ccc3c(c2)OCO3)cc1	14.8	–	–
O=C(O)c1c[nH]c2cc(OCc3ccccc3)ccc2c1=O	·	–[11.5 µM]	–[11.5 µM]
O=C1CCCC/C1=C\Nc1ccc(O)cc1	–	–	–
N#Cc1cccc(-n2nnnc2-c2ccc3c(c2)OCO3)c1	–	–	–
O=C(Cn1nnc(-c2ccccc2F)n1)Nc1ccc(S(=O)(=O)NC2CCCC2)cc1	6.87	–	–
COc1ccc(-c2ccc(-c3noc(-c4ccc(OC)c(OC)c4)n3)c(OC)n2)cc1	–	–	–
C[C@H]1[C@H](C)CC[C@]2(C(=O)O)CC[C@]3(C)C(=CC[C@@H]4[C@]5(C)C[C@H](O)[C@@H](O)[C@@](C)(CO)[C@@H]5[C@H](O)C[C@@]43C)[C@H]12	·	–[11.5 µM]	–[11.5 µM]
Cc1ccc(NC(=O)CCn2cnc3ccccc3c2=O)cc1Cl	6.51	–	–
